BLM helicase inh: Bloom syndrome helicase (human) inhibition; P54132; recombinant BLM DNA unwinding, fluorescence dequenching; Potency, µM (top dose mostly 56.1 µM), for inactives: top-dose activity change, negative = inhibition, hits mostly inhibitors; 350,000 compounds, 0.2% hits; AID 2528;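 further: plate controls were vehicle for no effect and no enzyme for full effect; nearly all actives have a fitted effect of over 35% in size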
TDP1 block: blocks human tyrosyl-DNA phosphodiesterase 1. Q9NUW8. recombinant TDP1, AlphaScreen DNA substrate cleavage. 350,000 compounds, 0.28% hits. Potency, µM (top dose mostly 130 µM), inactives show at the highest dose activity change, negative = inhibition, hits mostly inhibitors; further: nearly all actives have a fitted effect of over 40% in size
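E. coli-derived human Tdp1, 1 nM final. Cpd preinc 15 min RT; substrate 15 nM final, 5 min RT; AS bead mix 10 ug/ml final, 10 min RT. Signal loss = tyrosine-FITC cleavage. No-enzyme wells = max signal.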
GCN5L2 inh: blocks human GCN5L2 histone acetyltransferase; Q92830; GCN5L2 HAT assay, ThioGlo1 CoA-SH fluorescence; Potency, µM (titrated, usually from 58.9 µM), inactives show at the highest dose activity change, negative = inhibition, hits mostly inhibitors; 390,000 compounds, 0.21% hits; AID 504327
Target sequence (Q92830 whole entry, looked up): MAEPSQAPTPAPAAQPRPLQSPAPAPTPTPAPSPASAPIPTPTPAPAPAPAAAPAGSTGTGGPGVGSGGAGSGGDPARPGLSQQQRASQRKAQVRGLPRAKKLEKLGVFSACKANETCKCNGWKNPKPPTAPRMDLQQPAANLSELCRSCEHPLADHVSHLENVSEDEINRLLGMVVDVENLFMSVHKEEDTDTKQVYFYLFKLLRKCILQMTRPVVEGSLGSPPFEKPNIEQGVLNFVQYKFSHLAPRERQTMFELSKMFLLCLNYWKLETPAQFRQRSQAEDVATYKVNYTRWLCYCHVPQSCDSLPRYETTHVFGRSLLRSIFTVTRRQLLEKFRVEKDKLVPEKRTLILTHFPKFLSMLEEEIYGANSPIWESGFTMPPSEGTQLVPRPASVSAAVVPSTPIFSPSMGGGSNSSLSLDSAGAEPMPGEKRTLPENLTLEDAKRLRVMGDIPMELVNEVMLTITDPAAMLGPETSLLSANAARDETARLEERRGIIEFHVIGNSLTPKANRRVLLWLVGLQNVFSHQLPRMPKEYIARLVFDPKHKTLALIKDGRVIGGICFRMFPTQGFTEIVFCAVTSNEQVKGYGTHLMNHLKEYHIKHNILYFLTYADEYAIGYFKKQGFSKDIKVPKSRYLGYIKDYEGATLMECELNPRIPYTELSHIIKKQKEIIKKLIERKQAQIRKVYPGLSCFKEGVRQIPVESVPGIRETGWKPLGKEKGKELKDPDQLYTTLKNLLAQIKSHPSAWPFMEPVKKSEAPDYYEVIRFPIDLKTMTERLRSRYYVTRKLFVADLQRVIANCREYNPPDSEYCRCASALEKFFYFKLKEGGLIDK
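Enzyme at 20nM final was mixed with library compounds for 15 min at room temperature. Peptide H3(1-25) at 75uM, acetyl-CoA at 70uM and ThioGlo1 at 50uM were then added. Plates were read immediately and after 20 min (Ex340nm/Em540nm).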
APE1 inh: APE1 (human) endonuclease inhibition | Potency, µM (series often up to 65.8 µM), inactives show top-dose activity change, negative = inhibition, actives largely listed as inhibitors | P27695 | 350,000 compounds, 0.35% hits | AID 2517 | recombinant APE1, TAMRA/BHQ-2 abasic DNA cleavage fluorescence;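 further: plate controls were vehicle for no effect and reference inhibitor for full effect; nearly all actives have a fitted effect of over 55% in size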
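Measures dequenching upon AP-site incision of a 5'-TAMRA/3'-BHQ-2 THF-containing duplex, 50 nM; human APE1 0.75 nM after 15 min room-temperature exposure to compound; kinetic three-point read at one-minute spacing.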
RECQ1 inh: inhibitors of human RECQ1 DNA helicase; RECQ1 DNA unwinding, red fluorescence kinetic read; AID 2549; P46063; 240,000 compounds, 0.54% hits; Potency, µM (doses to about 57.3 µM), for the others: at the highest dose activity, negative = inhibition, actives largely listed as inhibitors;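 further: plate controls were vehicle for no effect and no enzyme for full effect; nearly all actives have a fitted effect of over 30% in size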
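RECQ1T1 50 nM; forked duplex (20 bp + 30-nt ss tails) 200 nM, ATP 2 mM final; pH 8.0, 2 mM MgCl2, 2.5 ug/ml poly(dI-dC); 15 min compound preincubation; discontinuous kinetic read over 2 h at RT.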
RGS4 inhibitor: blocks human RGS4-accelerated GTP hydrolysis; P49798; Transcreener GDP fluorescence polarization, RGS4-accelerated GTP hydrolysis; Potency, µM (top dose mostly 114 µM), for the others: at the highest dose activity change, negative = inhibition, hits mostly inhibitors; 390,000 compounds, 0.039% hits; AID 504845; further: nearly all actives have a fitted effect of over 75% in size
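MLSMR compounds (23 nl, pin-transferred) preincubated 10 min at room temperature with a 500nM (2x) first reagent, then RGS4 at 900nM (2x) plus Transcreener GDP mix added; fluorescence polarization (620/688 nm) read before and after 90 min at 30 °C.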
Starred values were filed as active, the others as inactive; i = inactive; ? = inconclusive; nt = no result shown; ! = a repeat was not active; [ ] = remark or other dose. The list is not random: actives were taken first. Their share in the collection is about 0.87%. The call rests on the fitted dose curve; in most records, active means well fitted curve in the direction sought with a large enough effect; inconclusive means small, poorly fitted or top-dose-only effect, or another doubt; inactive means no such curve, though single readings can be large; an effect the other way counts as inactive or inconclusive. Unless noted, on the % scale 0 is the no-effect control and ±100 the full control effect; potency means the concentration at half of the fitted maximal effect.

SMILES	BLM helicase inh	TDP1 block	GCN5L2 inh	APE1 inh	RECQ1 inh	RGS4 inhibitor
O=C(NOC(=O)c1ccccc1)c1ccccc1	-2%	5%	35µM*	6%	-4%	-20%
Oc1ccc(COCc2ccc(F)cc2)c2cccnc12	nt	nt	-5%	7%	nt	nt
Cc1ccc(S(=O)(=O)N2CCN(c3nc(-c4ccc(C)s4)nc4ccccc34)CC2)cc1	nt	1%	nt	nt	nt	10%
Cc1cccc(C)c1NC(=O)CN1CCN(C(=O)c2ccc(OCc3cn4ccccc4n3)cc2)CC1	nt	45µM*	-16%	-14%	nt	10%
CCCC1(C)C(C#N)(C#N)C1(C#N)C#N	nt	nt	-17%	nt	nt	9.5µM*
COc1ccc(Cl)cc1Nc1nc(N)c2ccccc2n1	-7%	nt	-5%	-6%	nt	14%
Cn1c(=NC(=O)c2ccc(S(=O)(=O)N3CCCc4ccccc43)cc2)sc2cc(S(C)(=O)=O)ccc21	0%	-2%	-6%	-1%	-2%	5%
N=c1c[n+](N2CCOCC2)[n-]o1	-1%	8%	-11%	10%	0%	19µM*!
COc1ccc(COC(=O)c2c(C)nn(-c3ccccc3)c2Cl)cc1	-8%	56µM*	-5%	-1%	nt	8%
COc1ccc(C2c3c(N)nc(CCc4ccccc4)nc3Oc3ccc4ccccc4c32)cc1OC (stereo not drawn)	nt	-4%	nt	nt	nt	nt
Cc1cc(=O)oc2cc(OCc3ccc(C(=O)OCC(=O)NC4CCS(=O)(=O)C4)cc3)ccc12 (stereo not drawn)	3%	8.9µM*	-23%	?	-8%	-34%
COc1ccc(N2C(=O)CSC2c2ccc(F)cc2)cc1 (stereo not drawn)	0%	nt	-9%	0%	nt	-1%
CCC1CCC2(C1)N=C(Nc1nc3ccccc3o1)NC1=C2C(=O)CCC1 (stereo not drawn)	nt	2%	nt	nt	nt	nt
O=[N+]([O-])c1cccc(-c2nnc3ccc4ccccc4n23)c1	5%	nt	15%	13µM*	?	-25%
COc1ccc(C2Nc3ccccc3C(=O)N2Cc2ccc(-c3ccccc3)cc2)cc1COc1ccc(NC(C)=O)cc1 (stereo not drawn)	nt	-3%	nt	nt	nt	nt
O=C(Nc1nnc(COc2ccc(Cl)cc2)s1)c1ccco1	-8%	79µM*	33%	-2%	7%	?
O=C(/C=C/c1c(Cl)nc2ccccn12)N1CCN(c2ccc(F)cc2)CC1	-7%	79µM*	-7%	-3%	-3%	-15%
O=C1CCCC(=O)N1c1ccc(F)cc1	-2%	nt	1%	7%	nt	-17%
CCCCC(OC(=O)CNC(=O)c1ccccc1)C(=O)Nc1cc(C(F)(F)F)ccc1Cl (stereo not drawn)	nt	1%	nt	nt	nt	nt
COCCn1c(C)cc(C(=O)COC(=O)c2cccc(O)c2)c1C	-2%	1%	17%	3%	i	26%
COC/C=C/C1=CC2=CC(=O)C(C)(OC(=O)c3cnc4ccccc4n3)C(=O)C2=CN1c1ccc(CO)cc1 (stereo not drawn)	13µM*!	nt	?	11µM*!	-21%[11.5 µM]	nt
N[C@@H]1CCN(O)C1=O	-11%	-8%	-3%	3.5µM*!	-2%	?
CCc1ccc(S(=O)(=O)/N=C2\C=C(Nc3ccc(O)cc3)C(=O)c3ccccc32)cc1	-28%	13%	-15%	2%	nt	-28%
COc1cc2c(s1)c1cnn(Cc3ccccc3F)c(=O)c1n2C	nt	0%	nt	nt	nt	nt
CCC(=O)CC	-6%	nt	-5%	?	-5%	nt
SMILES	BLM helicase inh	TDP1 block	GCN5L2 inh	APE1 inh	RECQ1 inh	RGS4 inhibitor
COc1ccc(CCN(C)CCC(=O)Nc2cc(C)ccc2C)cc1OC	-8%	6%	1.6µM*	5%	-2%	-10%
O=C(N=Nc1c(O)[nH]c2ccc([N+](=O)[O-])cc12)c1cc(-c2ccccc2Cl)nc2ccccc12	4µM*	5%	-16%	5%	3%	2%[11.4 µM]
O=c1n(CCCN2CCN(c3cccc(Cl)c3)CC2)nc2ccccn12	2%	5%	11µM*!	-4%	-7%	7%[56.9 µM]
COc1ccccc1OCCNC(=O)c1ccco1	-1%	5%	-2%	-6%	nt	-12%
CCOC(=O)c1cc(-c2ccccc2C)nn1Cc1cc(CC)no1	nt	56µM*	-10%	6%	nt	3%
CCOC(=O)c1c(NC(=O)C2CC(Cl)=CCC2C(=O)O)sc2c1CCCCC2 (stereo not drawn)	-5%	22µM*	-28%	-23%	nt	-24%
CN1CCCN=C1/C=C\c1cccs1	2%[21.4 µM]	nt	11µM*	0%[21 µM]	-6%[25.9 µM]	nt
Cc1c(CCC(=O)O)c(=O)oc2cc(O)ccc12	0%	2%	28µM*	-3%	-5%	-4%
CC(=O)OC[C@]12CC[C@H]3[C@@](C)(CC[C@H]4C(C)(C)CCC[C@]34C)[C@@H]1C[C@H](C1=CC(=O)O[C@H]1OC(C)=O)O2	nt	-5%	-30%	9.5µM*	nt	nt
CCc1cc(=O)oc2cc(C)c(CN3CCCC(C)C3)c(O)c12 (stereo not drawn)	?	nt	32µM*	14µM*	7.1µM*	?
CCN(C(=O)Cn1nnc2sc(-c3ccccc3)cc2c1=O)c1cccc(C)c1	-5%	0%	-19%	nt	nt	?
CC(=O)N1CCOc2ccc(S(=O)(=O)NCCc3ccc(S(N)(=O)=O)cc3)cc21	-1%	-5%	-1%	-5%	nt	1%[56.9 µM]
CCc1nnc(NC(=O)C(=O)NCCOC(=O)c2ccccc2Cl)s1	4%	4%	3.2µM*	-5%	-2%	-19%
Cc1nc2nc(-c3ccccc3)cc(=O)n2[nH]1	2%	3%	-7%	0%	-1%	-7%
Oc1ccc(Cl)cc1C1C=C(c2ccc3c(c2)OCO3)NC(c2ccc(Cl)cc2)N1 (stereo not drawn)	nt	2%	nt	nt	nt	-17%
CCOc1ccc(C(=O)NCCCCNC(=O)c2ccc(OCC)cc2)cc1	-11%	2%	35µM*	9%	nt	3%
CCCCCCCCCCCCCC/C(C(=O)O)=C(\C)C(=O)O	4%	-4%	-4%	-2%	i	nt
NC(=O)c1sc2nc(-c3ccccc3)ccc2c1N	1%	nt	-11%	4%	nt	-27%
COc1ccc(-n2c(Cc3cccn3C)nnc2SCC(=O)N2CCCc3ccccc32)cc1	-6%	10%	19%	10%	16µM*	-42%
O=C(O)Cc1c[nH]c2ccc(O)cc12	nt	-13%[56.1 µM]	-12%	-8%	-10%	21µM*!
Cc1cccc(Nc2ccccc2C(=O)O)c1C	2%	0.011µM*!	-4%	22%	-12%	-10%
